Holding throughout (assay): NCI-60 one-dose screen, 48 h (100 = growth as untreated, 0 = no growth, -100 = all killed)
Holding throughout (conditions): 10 µM

Test [1] concerns HCT-15 colon.
In test [2] the test system is HT29 colon.
The test system of test [3] is SNB-75 CNS.
Test [4] concerns SNB-19 CNS.
Test [5] concerns U251 CNS.
In test [6] the test system is PC-3 prostate.
Test [7] has as its system SK-MEL-5 melanoma.
For test [8], the system named is UACC-62 melanoma.
For test [9], the system named is LOX IMVI melanoma.
Test [10] relates to SK-MEL-28 melanoma.
Test [11] has as its system SK-MEL-2 melanoma.
Test [12] has as its system EKVX NSCLC.
In test [13] the test system is SN12C renal.
In test [14] the test system is UO-31 renal.
Test [15] deals with TK-10 renal.
Test [16] has as its system ACHN renal.
Test [17] relates to CAKI-1 renal.
For test [18], the system named is A498 renal.
Test [19] relates to CCRF-CEM leukemia.
The test system of test [20] is MOLT-4 leukemia.

This is part of a sample that, as a whole, favours compounds with a hit. Of some 83,000 tested, about 20% had one in any assay.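 The test compound was applied at a single concentration to cells in 96-well plates for 48 hours, and percent growth was recorded.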 Unmarked numbers belong to inactive results. Calls of active or inactive are those of the source. How the source made its calls: active means growth percent below 10; inactive means the rest.

On to `O=C(NO)c1ccc(Cn2ccc3c(NCc4ccccc4)ncnc32)cc1`, for which the growth was -16.7% (active) in test [1]; 0.726% (active) in test [2]; -8.17% (active) in test [3]; -7.76% (active) in test [4]; -34% (active) in [5]; 7.14% (active) in test [6]. The growth in test [7] is -75% (active); in test [8], -43.3% (active); in test [9] it was -99.6% (active); in test [10], 0.239% (active); in test [11], -2.65% (active); in test [12] it was 21.4%. Besides, the growth is 13.9% in [13]; 4.26% (active) in test [14]; -7.3% (active) in [15]; 0.241% (active) in [16]; 2.72% (active) in [17]; -20.1% (active) in [18]. Also, the growth in [19] was 8.45% (active); in test [20], 3.81% (active).

Consider `Cc1ccc(NCC(=O)Nn2c(COc3ccccc3)nc3ccccc3c2=O)cc1`, for which the growth in [1] is 93%; in test [2] it was 92.4%; in [3], 23.4%; in test [4] it was 6.78% (active); in test [5] it was 62.2%; in [6], 74.2%. Further, the growth is 85.9% in test [7]; 61.3% in [8]; 91.6% in test [9]; 91.3% in test [10]; 87.2% in [11]; 84.6% in [12]. The growth in test [13] was 40.4%; in [14] it was 80.8%; in [15], 86.9%; in [16], 72.8%; in test [17], 44.3%; in test [18] it was 91.9%. The results for the growth in test [19] and in test [20] were 101% and 106%, respectively.

For `CC(=O)c1ccc(Nc2nc(SCCC(C)C)nc(-c3ccc(F)cc3)c2C#N)cc1`, the growth was 63.8% in [1]; 47.9% in [2]; 52.3% in test [3]; 20.4% in test [4]; 2.09% (active) in test [5]; 80.2% in [6]. For the same compound, the growth is 93.8% in test [7]; 89.8% in test [8]; 5.44% (active) in test [9]; 83.5% in test [10]; 117% in test [11]; 52.7% in [12]. The growth in test [13] is 22.7%; in test [14] it was 24.7%; in [15], 6.32% (active); in test [16], -42.9% (active); in test [17], 16.2%; in test [18], 15.6%. Further, the growth in test [19] is 86.9%; in test [20] it was 76.9%.

Take `O=c1[nH]c2ccccc2cc1CSc1ccc(Nc2nccc(-c3ccc(Cl)cc3)n2)cc1`: the growth in [1] is 8.92% (active); in test [2] it was 0.0418% (active); in [3] it was -41.8% (active); in test [4], -40.3% (active); in test [5], -72.3% (active); in test [6], 8.58% (active). The growth was 48.2% in test [7]; 23.7% in test [8]; -79.6% (active) in [9]; 43.2% in [10]; 4.31% (active) in [11]; -49.6% (active) in test [12]. In addition, the growth in [13] was -47.7% (active); in test [14], -70.4% (active); in test [15] it was -64.2% (active); in test [16], -89.9% (active); in [17], -83.5% (active); in test [18] it was -65.3% (active). Moreover, the growth in [19] was 57.1%; in [20], 59.8%.

Turning to `COc1ccc(N(C)c2cc(C#N)nc3ccccc23)cc1N`, the growth in [1] is 0.224% (active); in test [2] it was -22.1% (active); in test [3], 15.3%; in test [4], 12.2%; in test [5] it was 9.78% (active); in [6], 30.3%. The growth was -47.7% (active) in test [7]; 23.5% in test [8]; 15% in test [9]; 56.3% in [10]; 4.88% (active) in test [11]; 20.5% in [12]. The growth in [13] was 5.85% (active); in test [14] it was 20.6%; in test [15], 76.7%; in [16], 23.5%; in [17], 26.1%; in [18], 113%. Further, the growth in test [19] was 5.77% (active); in test [20], 15.4%.

In the case of `N#Cc1c(Cl)nc(SCc2ccc(F)cc2)nc1-c1ccc(F)cc1`, the growth in test [1] is 87%; in test [2], 66.6%; in test [3] it was 123%; in [4] it was 98%; in test [5], 92.8%; in test [6], 91.1%. Also, the growth in test [7] was 86.2%; in [8], 86%; in [9], 90.2%; in test [10], 104%; in test [11], 97.9%; in test [12], 89.1%. The growth in test [13] was 80.9%; in [14], 87.1%; in [15], 98.2%; in test [16], 99.5%; in test [17], 94.9%; in [18], 115%. The growth is 86.7% in test [19] and 80.6% in test [20].

Turning to `CCOC(=O)C1=C(N)N(c2ccccc2)C2=C(C(=O)CC(C)(C)C2)C1c1ccccc1OC` (stereo not given), the growth in test [1] was 96.3%; in test [2] it was 103%; in test [3], 94%; in test [4] it was 92.2%; in test [5], 111%; in test [6], 89.2%. Moreover, the growth is 97.2% in [7]; 80.4% in test [8]; 101% in test [9]; 110% in test [10]; 109% in test [11]; 91.9% in [12]. For the same compound, the growth is 92.6% in test [13]; 74.4% in test [14]; 106% in test [15]; 103% in test [16]; 97.2% in test [17]; 98.7% in test [18]. The growth in test [19] is 100%; in [20], 105%.

Values taken from PubChem BioAssay (NCI).
